In PubChem BioAssay one finds composite z-score and z-score data, which are given here for five molecules.

Assay [1] can be described thus: compounds binding Alexa647 anti-His antibody – biochemical, small-molecule microarray, 635 nm fluorescence, artefact control for SMM control protein annotation, primary screen (AID 1128).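 Note: score merges feature fluorescence with signal-to-noise for each printed compound spot.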 To be noted: higher = more signal.
Assay [2] deals with Human papillomavirus type 1a E7 protein (residues 1-88). The experiment in a line: HPV1a E7 small-molecule binders, primary screen, biochemical, small-molecule microarray, residues 1-88, 635 nm (AID 1129). Particulars: small-molecule microarray binding, fluorescence 635 nm; higher = more signal.
The target of assay [3] is Focal adhesion kinase 1 (Homo sapiens) (UniProt Q05397). The experiment in a line: PTK2 protein binding on printed compound slides – biochemical, small-molecule microarray, 635/667 nm fluorescence, BSA, DTT, primary screen (AID 1130).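 Note: composite of spot emission at 667 nm and signal to noise over triplicate slides.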 Particulars: 635 nm fluorescence, higher = more signal.
Focal adhesion kinase 1 (Homo sapiens), sequence (Q05397 whole entry, looked up): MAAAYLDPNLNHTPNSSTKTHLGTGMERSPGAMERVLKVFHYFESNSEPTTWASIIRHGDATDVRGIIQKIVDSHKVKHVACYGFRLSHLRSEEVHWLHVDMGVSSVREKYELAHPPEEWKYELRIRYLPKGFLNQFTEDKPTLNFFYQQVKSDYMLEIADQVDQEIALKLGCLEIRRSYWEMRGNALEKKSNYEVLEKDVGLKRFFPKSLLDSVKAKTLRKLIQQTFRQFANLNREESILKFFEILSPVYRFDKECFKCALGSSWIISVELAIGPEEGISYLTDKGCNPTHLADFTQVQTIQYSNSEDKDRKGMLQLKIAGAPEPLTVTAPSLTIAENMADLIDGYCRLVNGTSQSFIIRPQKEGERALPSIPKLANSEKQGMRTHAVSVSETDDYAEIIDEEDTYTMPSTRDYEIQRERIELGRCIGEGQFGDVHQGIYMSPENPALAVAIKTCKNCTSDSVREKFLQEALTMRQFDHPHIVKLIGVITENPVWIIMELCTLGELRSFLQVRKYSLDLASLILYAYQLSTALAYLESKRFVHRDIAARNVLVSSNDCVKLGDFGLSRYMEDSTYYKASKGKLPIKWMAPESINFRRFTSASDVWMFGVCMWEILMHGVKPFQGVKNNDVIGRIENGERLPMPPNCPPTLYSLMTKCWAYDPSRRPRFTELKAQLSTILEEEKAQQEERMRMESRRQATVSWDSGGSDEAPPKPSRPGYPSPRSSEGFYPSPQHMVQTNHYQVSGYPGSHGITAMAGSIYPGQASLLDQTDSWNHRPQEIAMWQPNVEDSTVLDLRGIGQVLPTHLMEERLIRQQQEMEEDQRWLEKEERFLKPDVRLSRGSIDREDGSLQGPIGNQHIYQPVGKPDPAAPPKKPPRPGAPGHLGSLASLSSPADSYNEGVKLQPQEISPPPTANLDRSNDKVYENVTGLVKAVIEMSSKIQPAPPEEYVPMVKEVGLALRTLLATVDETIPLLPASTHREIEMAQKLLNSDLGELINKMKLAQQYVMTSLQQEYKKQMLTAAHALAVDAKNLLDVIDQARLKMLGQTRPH
The subject of assay [4] is Fibrinogen (Alexa647-labelled). As to the kind of experiment: Alexa647-fibrinogen binding to printed small molecules – biochemical, small-molecule microarray, 635/667 nm fluorescence, artefact control for SMM control-protein annotation, profiling panel (AID 1131).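 Note: z-score merges 667 nm fluorescence with per-spot signal-to-noise over triplicate slides.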 To be noted: fibrinogen-A647 binding fluorescence, higher = more signal.
The target of assay [5] is Follistatin (Homo sapiens) (UniProt P19883). As to the kind of experiment: FST protein binding to printed compounds – biochemical, small-molecule microarray, 635/667 nm fluorescence, primary screen (AID 1132). Particulars: 635 nm fluorescence, higher = more signal.
Follistatin (Homo sapiens), sequence (P19883 whole entry, looked up): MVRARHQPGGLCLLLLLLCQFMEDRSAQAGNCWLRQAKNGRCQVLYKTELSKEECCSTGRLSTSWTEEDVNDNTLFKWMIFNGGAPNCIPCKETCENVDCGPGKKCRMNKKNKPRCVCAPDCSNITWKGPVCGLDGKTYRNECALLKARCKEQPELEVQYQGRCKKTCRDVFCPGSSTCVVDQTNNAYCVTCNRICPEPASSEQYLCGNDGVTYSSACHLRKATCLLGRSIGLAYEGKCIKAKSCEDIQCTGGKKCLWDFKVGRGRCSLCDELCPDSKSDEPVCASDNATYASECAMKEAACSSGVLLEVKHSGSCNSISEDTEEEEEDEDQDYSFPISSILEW
Assay [6] has as its target Fibroblast growth factor 2 (Homo sapiens) (UniProt P09038). As to the kind of experiment: basic fibroblast growth factor binding to printed compounds – biochemical, small-molecule microarray, 635/667 nm fluorescence, primary screen (AID 1133). Particulars: FGF2, fluorescence 635/667, higher = more signal.
Assay [7] can be described thus: JC-1 mitochondrial potential readout, lung cancer cells – cell-based, A549, JC-1 fluorescence, basal, 24 h, 100 nL, profiling panel (AID 1138).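 Note: A549 lung adenocarcinoma cells under basal conditions with no added stimulus; test concentration not given here.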 Particulars: higher = more signal.
The test system of a further assay is Lefty1. The experiment in a line: Lefty1 protein binding to printed compounds – biochemical, small-molecule microarray, 635/667 nm fluorescence, primary screen (AID 1139). To be noted: fluorescence 635/667, higher = more signal.
Assay [8] concerns wheat germ agglutinin (Triticum aestivum), Alexa647-labelled. The experiment in a line: Alexa647-WGA lectin binding to printed small molecules – biochemical, small-molecule microarray, 635/667 nm fluorescence, artefact control for SMM control-protein annotation, profiling panel (AID 1140).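 Note: score merges 667 nm feature emission with signal to noise over triplicate slides.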 Particulars: WGA-A647 binding, 635 nm fluorescence, higher = more signal.
Assay [9] addresses Luciferin 4-monooxygenase (Photinus pyralis) (UniProt P08659). The experiment in a line: inhibition of purified Photinus pyralis luciferase – biochemical, luminescence, purified enzyme, 2006 set, primary screen (AID 1141).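 Note: cell-free assay with purified firefly luciferase at 100 ng per well in PBS; test concentration not given here.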 To be noted: purified firefly luciferase, SteadyGlo luminescence, 30 min; higher = more signal, called active from +8 up or from −8 down.
The subject of assay [10] is Wnt5a (protein binding on small-molecule microarray). The experiment in a line: small molecules binding Wnt5a protein – biophysical, small-molecule microarray, 635/667 nm fluorescence, primary screen (AID 1142).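 Note: fluorescence read at 667 nm with signal to noise per printed feature.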 Particulars: 635 nm fluorescence, higher = more signal.
The nature of assay [11]: ATP-based viability of Huh7 replicon cells – cell-based, CellTiter-Glo luminescence, basal, 48 h, cytotoxicity control for HCV replication inhibitor project, primary screen (AID 1143).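 Note: Huh7 hepatoma cells carrying a hepatitis C replication reporter with no stimulus; test concentration not given here.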 To be noted: higher = more signal, called active from +8 up or from −8 down.
Assay [12] in a line: Pseudomonas biofilm growth suppression – PAO1 strain, BacTiter-Glo luminescence, LB-PBS, primary screen (AID 1144). To be noted: P. aeruginosa PAO1 biofilm, 12 h, higher = more signal.
A short description of assay [13]: basal CRE-LacZ reporter activity in PC12 – cell-based, unstimulated, primary screen (AID 1145). Particulars: no forskolin, luminescence, 4.5 h, higher = more signal, called active from +8 up or from −8 down.
Assay [14] is described as follows: forskolin-driven CRE-LacZ activity in PC12 – cell-based, CRE-LacZ reporter, forskolin-stimulated, primary screen (AID 1146).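 Note: PC12 cells with 6xCRE LacZ reporter stimulated by forskolin 10 µM; beta-galactosidase reporter signal reflecting CREB driven transcription.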 To be noted: luminescence, 4.5 h, higher = more signal, called active from +8 up or from −8 down.
For assay [15], the target named is Streptavidin (Streptomyces avidinii) (UniProt P22629). The experiment in a line: compounds binding control protein streptavidin – biophysical, small-molecule microarray, 635/667 nm fluorescence, artefact control for SMM compound annotation, primary screen (AID 1147).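 Note: signal reflects streptavidin binding to arrayed compounds as a control protein.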 To be noted: higher = more signal.
Streptavidin (Streptomyces avidinii), sequence (P22629 whole entry, looked up): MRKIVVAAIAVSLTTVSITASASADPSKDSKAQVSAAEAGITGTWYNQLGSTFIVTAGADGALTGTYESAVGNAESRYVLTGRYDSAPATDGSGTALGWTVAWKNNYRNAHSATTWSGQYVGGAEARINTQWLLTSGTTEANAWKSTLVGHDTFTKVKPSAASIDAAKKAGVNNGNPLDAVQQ
Assay [16] can be described thus: probe aInhba binding on compound microarray – biochemical, small-molecule microarray, 635/667 nm fluorescence, primary screen (AID 1148).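 Note: score merges 667nm spot fluorescence with signal-to-noise for antibody binding to printed compounds.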 Particulars: higher = more signal.
Assay [17] deals with Torsin-1A (Homo sapiens) (UniProt O14656). As to the kind of experiment: TOR1A wild-type binding on microarray – cell lysate, small-molecule microarray, lysate, 635/667 nm, primary screen (AID 1149). Particulars: COS7 hTOR1A-WT lysate, 635 nm fluorescence, higher = more signal.
Torsin-1A (Homo sapiens), sequence (O14656 whole entry, looked up): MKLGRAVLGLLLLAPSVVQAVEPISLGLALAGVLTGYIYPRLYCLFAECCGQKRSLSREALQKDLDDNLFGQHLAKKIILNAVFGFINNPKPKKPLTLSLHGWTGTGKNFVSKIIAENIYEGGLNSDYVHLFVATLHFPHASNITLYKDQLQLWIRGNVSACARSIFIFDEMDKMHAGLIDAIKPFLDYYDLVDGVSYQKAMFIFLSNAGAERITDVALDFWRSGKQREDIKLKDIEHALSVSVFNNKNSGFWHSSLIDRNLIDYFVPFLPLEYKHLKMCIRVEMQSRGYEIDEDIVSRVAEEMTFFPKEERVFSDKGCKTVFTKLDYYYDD
The target is the same in assay [18]. The experiment in a line: torsin A mutant lysate binding on microarrays – cell lysate, small-molecule microarray, COS7 lysate, 635/667 nm fluorescence, primary screen (AID 1150).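 Note: score pools 667 nm emission and signal to noise measuring lysate protein binding.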 Particulars: COS7 hTOR1A mutant lysate, 635 nm fluorescence, higher = more signal.
Assay [19] deals with Sonic hedgehog protein (Shh). As to the kind of experiment: Sonic hedgehog microarray binding compounds – biochemical, small-molecule microarray, 635/667 nm fluorescence, primary screen (AID 1151).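 Note: Shh protein binding to compounds spotted on small-molecule microarray slides; score combines spot fluorescence intensity with signal-to-noise across triplicate slides.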 Particulars: 635 nm fluorescence, higher = more signal.

Structures are written as SMILES. Active and inactive are the calls of the source. Unless noted, the rule behind the calls is not given here.

Luciferin 4-monooxygenase (Photinus pyralis), sequence (P08659 whole entry, looked up): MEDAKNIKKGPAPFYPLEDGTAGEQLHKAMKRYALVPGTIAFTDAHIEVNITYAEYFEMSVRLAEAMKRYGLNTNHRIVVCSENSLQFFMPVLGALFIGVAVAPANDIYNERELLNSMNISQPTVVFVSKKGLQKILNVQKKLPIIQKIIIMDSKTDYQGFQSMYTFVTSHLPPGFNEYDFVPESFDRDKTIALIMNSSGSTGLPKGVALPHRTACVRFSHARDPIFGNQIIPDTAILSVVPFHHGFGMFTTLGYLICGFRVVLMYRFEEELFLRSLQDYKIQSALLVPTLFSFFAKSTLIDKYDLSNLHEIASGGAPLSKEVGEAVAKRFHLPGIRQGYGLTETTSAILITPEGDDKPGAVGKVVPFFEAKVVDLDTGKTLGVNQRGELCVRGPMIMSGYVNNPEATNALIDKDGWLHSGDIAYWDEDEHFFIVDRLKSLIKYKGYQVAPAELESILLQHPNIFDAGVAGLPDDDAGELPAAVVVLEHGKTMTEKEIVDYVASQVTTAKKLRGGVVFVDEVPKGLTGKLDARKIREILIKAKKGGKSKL
Fibroblast growth factor 2 (Homo sapiens), sequence (P09038 whole entry, looked up): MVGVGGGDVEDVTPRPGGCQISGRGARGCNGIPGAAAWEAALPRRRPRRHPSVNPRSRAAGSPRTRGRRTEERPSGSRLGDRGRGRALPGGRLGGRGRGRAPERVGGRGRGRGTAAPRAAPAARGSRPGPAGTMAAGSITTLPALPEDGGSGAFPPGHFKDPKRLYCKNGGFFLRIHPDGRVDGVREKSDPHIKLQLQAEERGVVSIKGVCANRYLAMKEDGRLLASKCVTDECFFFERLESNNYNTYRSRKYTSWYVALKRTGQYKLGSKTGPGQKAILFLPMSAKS

As to `O=C1C2C=CC(C(O)C(c3ccccc3)c3ccccc3)N(Nc3ccccc3F)C2C(=O)N1c1ccccc1` (stereo not given), the composite z-score in [1] was 1.65; in assay [2] it was 1.24; in [3] it was 0.22; in assay [4] it was 0.97; in assay [5], 1.2; in [6], 0.158. The composite z-score in the assay on Lefty1 stood at 0.667; in [8], 1.1; in assay [10], 0.739; in assay [15], 1.58; in assay [16], 0.0183; with Torsin-1A (Homo sapiens) [17] it was 1.02. In addition, the composite z-score was 0.895 with Torsin-1A (Homo sapiens) [18] and 0.868 in assay [19]. Moreover, the z-score was -1.18 in assay [7]; 0.294 (inactive) in assay [9]; -1.16 (inactive) in [11]; 0.712 (inactive) in assay [12]; 2.73 (inactive) in assay [13]; 0.993 (inactive) in [14].
In the case of `Cc1ccc(S[C@]2(C(=O)NCC(C)C)CC(=O)N(C(C)C)[C@@H]2c2ccc(CO)cc2I)cc1`, the composite z-score in assay [1] is -1.38; in [2], -0.807; in [3], -0.0038; in [4], -0.942; in [5] it was -0.888; in [6], 0.101. Also, the composite z-score with Lefty1 was -1.16; in [8] it was -0.353; in assay [10] it was 0.241; in assay [15] it was -0.807; in [16] it was -0.173; with Torsin-1A (Homo sapiens) [17] it was -0.782. For the same molecule, the composite z-score with Torsin-1A (Homo sapiens) [18] was -0.607; in [19], -1.07. For the same molecule, the z-score is -0.294 in [7]; -0.965 (inactive) in [9]; -1.44 (inactive) in [11]; 0.502 (inactive) in [12]; 0.0909 (inactive) in assay [13]; 0.205 (inactive) in [14].
On to `COCCOC(=O)N1C(=O)[C@@]2(c3cc(C#CC4(O)CCCCCC4)ccc31)[C@H](C(N)=O)[C@H]1C(=O)O[C@H](c3ccccc3)[C@H](c3ccccc3)N1[C@@H]2c1ccc(OCCO)cc1`, for which the composite z-score in [1] was found to be 2.19; in assay [2] it was 1.21; in assay [3] it was 0.428; in [4], 0.95; in assay [5], 1.34; in assay [6], 0.888. The composite z-score was found to be 0.673 with Lefty1; 1.11 in [8]; 0.309 in [10]; 0.84 in [15]; 0.201 in [16]; 0.838 in the assay with Torsin-1A (Homo sapiens) [17]. Moreover, the results for the composite z-score (in the assay with Torsin-1A (Homo sapiens) [18]; in [19]) were 0.637 and 1.24, respectively. The z-score in [7] was -1.71; in assay [9], -1.03 (inactive); in assay [11], -4.36 (inactive); in assay [12] it was -0.295 (inactive); in [13] it was 0.362 (inactive); in assay [14], 0.0846 (inactive).
Consider `O=C/C=C/c1ccc(-c2ccccc2)cc1`, for which the composite z-score in [1] was -0.221; in assay [2] it was -0.142; in assay [3], -0.164; in assay [4] it was -0.964; in assay [5], 0.276; in assay [6], -0.377. Moreover, the composite z-score with Lefty1 is -0.155; in assay [8] it was -0.484; in [10], -0.166; in [15] it was 0.175; in [16], -0.101; with Torsin-1A (Homo sapiens) [17], -0.0497. The values for the composite z-score (in the assay with Torsin-1A (Homo sapiens) [18]; in assay [19]) were 0.0552 and 0.083, respectively. Besides, the z-score in assay [7] was 0.294; in [9], 0.0686 (inactive); in [11], -2.73 (inactive); in assay [12], 1.68 (inactive); in [13], 2.11 (inactive); in assay [14], 3.74 (inactive).
Turning to `CN(C)CCCC[C@@H]1NC(=O)[C@H]2C[C@@H](C(=O)NCCCCCCNC(=O)CS)[C@@H](c3cccc(OCCO)c3)N2C1=O`, the composite z-score in assay [1] amounted to 1.17; in [2], 0.593; in [3] it was 0.292; in assay [4] it was 0.511; in assay [5], 0.52; in assay [6], 1. The composite z-score was -0.673 in the assay on Lefty1; -0.115 in [8]; 0.1 in [10]; 0.0448 in assay [15]; -0.101 in assay [16]; 0.0638 with Torsin-1A (Homo sapiens) [17]. For the same molecule, the composite z-score with Torsin-1A (Homo sapiens) [18] was determined as 0.767; in assay [19] it was 0.871. Moreover, the z-score in assay [7] was 0.115; in [9], 0.117 (inactive); in assay [11] it was 1.17 (inactive); in [12], -0.444 (inactive); in assay [13] it was -0.809 (inactive); in [14] it was -1.09 (inactive).
